A number with no mark means an inactive call. Records with an inconclusive call do not appear. Active and inactive are the calls of the source. Unless noted, calls follow the shape of the dose curve; as a rule, active = well fitted curve in the direction sought with a large enough effect in the repeat runs; inconclusive = weak or mixed curves; inactive = no such curve, though single readings can be large; an effect the other way counts as inactive or inconclusive.

A short description of experiment [1]: A CellTox Green Cytotoxicity Assay to monitor cytotoxicity in HepG2 cells - 16 hour (AID 1224876). Also: nearly all actives have a fitted effect of over 45% in size. The method, boiled down: (§1)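 Cytotoxicity was tracked as dead-cell DNA fluorescence in HepG2 cells treated with test compounds at 37 C; each time-point value comes from one kinetic series spanning 0, 8, 16, 24, 32 and 40 h.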
A short description of experiment [2]: qHTS RealTime-Glo MT Cell Viability Assay in HepG2 cells - 32 hour (AID 1224877). Also: nearly all actives have a fitted effect of over 55% in size. The method, boiled down: (§2)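 Real-time, nonlytic viability: 600 HepG2 cells/well mixed with NanoLuc enzyme plus prosubstrate; 5 h settle, compound (DMSO) added by pintool; luminescence monitored over 40 h at 37 C.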
Experiment [3] in a line: A CellTox Green Cytotoxicity Assay to monitor cytotoxicity in HepG2 cells - 24 hour (AID 1224878). Also: nearly all actives have a fitted effect of over 45% in size. In outline: as §1
Experiment [4] in a line: A CellTox Green Cytotoxicity Assay to monitor cytotoxicity in HepG2 cells - 40 hour (AID 1224879). Also: nearly all actives have a fitted effect of over 40% in size. The method, boiled down:
as §1

A short description of experiment [5]: qHTS RealTime-Glo MT Cell Viability Assay in HEK293 cells - 0 hour (AID 1224880). Also: top concentration of the series differs between compounds; nearly all actives have a fitted effect of over 45% in size. In outline: (§3)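 Kinetic, non-lysing viability readout. Seed HEK293 (600/well) with reagent, incubate 5 h at 37 C/5% CO2, pin 23 nL compound in DMSO, incubate at 37 C, read luminescence at 0, 8, 16, 24, 32, 40 h.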
Experiment [6] is described as follows: A CellTox Green Cytotoxicity Assay to monitor cytotoxicity in HepG2 cells - 0 hour (AID 1224882). Also: nearly all actives have a fitted effect of over 35% in size. The method, boiled down:
as §1

Experiment [7] in a line: A CellTox Green Cytotoxicity Assay to monitor cytotoxicity in HepG2 cells - 32 hour (AID 1224883). Also: nearly all actives have a fitted effect of over 50% in size. In outline:
as §1

The nature of experiment [8]: A CellTox Green Cytotoxicity Assay to monitor cytotoxicity in HEK293 cells - 8 hour (AID 1224884). Also: nearly all actives have a fitted effect of over 35% in size. The method, boiled down: (§4)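 Real-time, in one plate: 600 HEK293 cells/well with dead-cell DNA dye, pinned compound after 5 h, 37 C incubation over 40 h; viable cells give no appreciable fluorescence.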
Experiment [9] can be described thus: qHTS RealTime-Glo MT Cell Viability Assay in HepG2 cells - 16 hour (AID 1224885). Also: nearly all actives have a fitted effect of over 50% in size. In outline: as §2
Experiment [10] can be described thus: qHTS RealTime-Glo MT Cell Viability Assay in HEK293 cells - 24 hour (AID 1224886). Also: nearly all actives have a fitted effect of over 50% in size. Also: potency is read from the fitted curve at half-maximal effect. The method, boiled down:
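Cells + reagent dispensed (600 cells/well, HEK293) → 5 h at 37 C/5% CO2 → 23 nL compound in DMSO pinned → 40 h at 37 C → luminescence read at 0, 8, 16, 24, 32, 40 h.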

A short description of experiment [11]: qHTS RealTime-Glo MT Cell Viability Assay in HEK293 cells - 8 hour (AID 1224887). Also: top concentration of the series differs between compounds; nearly all actives have a fitted effect of over 50% in size. The method, boiled down:
as §3

Experiment [12] is described as follows: A CellTox Green Cytotoxicity Assay to monitor cytotoxicity in HEK293 cells - 16 hour (AID 1224888). Also: nearly all actives have a fitted effect of over 35% in size. In outline:
as §4

Experiment [13] in a line: qHTS RealTime-Glo MT Cell Viability Assay in HepG2 cells - 0 hour (AID 1224889). Also: nearly all actives have a fitted effect of over 50% in size. The method, boiled down: as §2
Experiment [14] is described as follows: A CellTox Green Cytotoxicity Assay to monitor cytotoxicity in HepG2 cells - 8 hour (AID 1224890). Also: nearly all actives have a fitted effect of over 45% in size. In outline: as §1
Experiment [15] is described as follows: qHTS assay to identify small molecule antagonists of the estrogen receptor alpha (ER-alpha) signaling pathway using the BG1 cell line in the presence of 0.1 nM 17-beta-estradiol - cell viability counter screen (AID 1259241). Also: nearly all actives have a fitted effect of over 40% in size. The method, boiled down: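 CellTiter-Fluor read (30 min, 37C) on ER-alpha/ERE-luc VM7Luc4E2 cells; 22 hr compound treatment; agonist 0.1 nM E2 final; same-well multiplex.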

Experiment [16] can be described thus: qHTS assay to identify small molecule antagonists of the androgen receptor (AR) signaling pathway using the MDA cell line in the presence of 0.5 nM R1881 - cell viability counter screen (AID 1259242). Also: nearly all actives have a fitted effect of over 45% in size. In outline:
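Cells seeded at 3,000/well and allowed 5 hr at 37C, 0% CO2 before compound transfer and R1881 (0.5 nM final) addition; 16 hr later, live-cell protease fluorescence indicated cytotoxicity.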

Experiment [17] can be described thus: qHTS assay to identify small molecule phospholipidosis (PLD) inducers (AID 1259344; active = well fitted curve in the direction sought with a large enough effect; an effect the other way counts as inactive or inconclusive). The method, boiled down: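 Cells (HepG2, 900 per well) attach for 4 h, receive LipidTOX Red and compound together, incubate 24 h at 37 C, are fixed 30 min with paraformaldehyde/Hoechst, then imaged at one site per well.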
A short description of experiment [18]: A CellTox Green Cytotoxicity Assay to monitor cytotoxicity in HEK293 cells - 32 hour (AID 1224881). Also: nearly all actives have a fitted effect of over 40% in size. In outline: as §4
Experiment [19] is described as follows: qHTS assay to identify small molecule HDAC inhibitors (AID 1259364). In outline: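 HCT-116 wt cells, 1,500/well, overnight attach. Compounds (DMSO) 2 h, 37 °C. HDAC-Glo I/II, 30 min RT. Luminescence.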
In experiment [20] the target is Estrogen receptor (Homo sapiens) (UniProt P03372). Put plainly: qHTS assay to identify small molecule antagonists of the estrogen receptor alpha (ER-alpha) signaling pathway using the BG1 cell line in the presence of 0.1 nM 17-beta-estradiol (AID 1259244). Also: nearly all actives have a fitted effect of over 50% in size. In outline:
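Luciferase signal from VM7Luc4E2 ERE-reporter cells, co-dosed with test compound and 0.1 nM final 17beta-estradiol for 22 h, read with ONE-Glo.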

Estrogen receptor (Homo sapiens), sequence (P03372 whole entry, looked up): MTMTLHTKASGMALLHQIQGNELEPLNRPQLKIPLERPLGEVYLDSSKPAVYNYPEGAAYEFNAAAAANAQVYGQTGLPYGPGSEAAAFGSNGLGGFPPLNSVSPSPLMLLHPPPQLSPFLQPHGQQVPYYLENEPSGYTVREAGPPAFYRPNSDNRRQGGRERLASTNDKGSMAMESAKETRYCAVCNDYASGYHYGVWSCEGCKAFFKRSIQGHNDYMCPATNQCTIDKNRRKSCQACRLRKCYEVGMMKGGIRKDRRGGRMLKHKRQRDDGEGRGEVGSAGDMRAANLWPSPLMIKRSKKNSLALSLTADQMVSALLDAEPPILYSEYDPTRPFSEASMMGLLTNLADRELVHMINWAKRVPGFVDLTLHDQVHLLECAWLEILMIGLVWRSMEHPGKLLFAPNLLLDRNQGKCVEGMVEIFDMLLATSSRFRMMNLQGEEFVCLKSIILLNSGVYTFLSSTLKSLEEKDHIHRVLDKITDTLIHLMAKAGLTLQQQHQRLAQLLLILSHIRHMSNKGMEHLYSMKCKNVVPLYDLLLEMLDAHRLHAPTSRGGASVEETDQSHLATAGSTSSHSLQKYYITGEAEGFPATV

Take `O=c1[nH]c(=O)c2ccccc2o1`: the Potency result in [1], in experiment [3], in experiment [4], in [6], in experiment [7] and in experiment [8] was “inactive” in each case. For the same compound, the Potency entry in [10], in experiment [11], in experiment [12], in experiment [13], in experiment [14] and in experiment [15] was “inactive” each time. Further, the Potency entry in [16] is “inactive”. The compound was classed as inactive in experiment [2], in [5], in experiment [9] and in [17].

Turning to `O=c1cc(O)c(Cl)c[nH]1`, the Potency entry in experiment [1], in [3], in [4], in [18], in experiment [7] and in experiment [8] was “inactive” in each case. Also, the Potency result in experiment [10], in [11], in experiment [12], in experiment [13], in experiment [14] and in experiment [16] was “inactive” in each case. For the same compound, the Potency result in [19] is “inactive”. Besides, the result in experiment [2], in experiment [5], in [9] and in experiment [17] was inactive.

Turning to `CCCCCCCC/C=C\CCCCCCCC(=O)OC[C@@H](O)[C@H]1OC[C@H](O)[C@H]1O`, the Potency entry in experiment [1], in experiment [3], in [4], in experiment [18], in experiment [7] and in experiment [8] was “inactive” in each case. For the same compound, the Potency entry in experiment [10], in [11], in experiment [12], in [13], in experiment [14] and in experiment [16] was “inactive” in each case. Also, the Potency result in experiment [20] and in experiment [19] was “inactive” throughout. In addition, the compound was called inactive in experiment [2], in experiment [5], in [9] and in experiment [17].

`C=C(C)[C@@H]1CC[C@@H](C)C[C@@H]1O`: the Potency entry in experiment [1], in [3], in [4], in experiment [18], in experiment [7] and in [8] was “inactive” throughout. Also, the Potency entry in [10], in experiment [11], in experiment [12], in experiment [13], in experiment [14] and in experiment [16] was “inactive” throughout. Moreover, the Potency entry in experiment [19] was “inactive”. Further, the compound was classed as inactive in experiment [2], in experiment [5] and in experiment [9].

For `O=S(=O)(O)CCO`, the Potency entry in experiment [1], in experiment [3], in [4], in [6], in experiment [7] and in [8] was “inactive” in each case. Moreover, the Potency result in [10], in experiment [11], in [12], in experiment [13], in experiment [14] and in experiment [15] was “inactive” in each case. Also, the Potency result in experiment [16], in experiment [20] and in experiment [19] was “inactive” in each case. Also, the call in experiment [2], in [5] and in [9] was inactive.

Take `CC(C)CCCCCCOC(=O)C1CCCCC1C(=O)OCCCCCCC(C)C` (stereo not drawn): the Potency result in experiment [1], in [3], in experiment [4], in experiment [18], in experiment [7] and in experiment [8] was “inactive” in each case. Further, the Potency entry in [10], in [11], in experiment [12], in experiment [13], in [14] and in [16] was “inactive” each time. Further, the Potency result in [20] and in experiment [19] was “inactive” in each case. The result in experiment [2], in experiment [5] and in experiment [9] was inactive.

For the compound `C[C@H](CCC(=O)NCC(=O)O)[C@H]1CC[C@H]2[C@@H]3[C@H](O)C[C@@H]4C[C@H](O)CC[C@]4(C)[C@H]3C[C@H](O)[C@]12C`, the Potency entry in experiment [1], in [3], in experiment [4], in [18], in experiment [7] and in experiment [8] was “inactive” in each case. Also, the Potency entry in [11], in experiment [12], in experiment [13], in [14], in experiment [15] and in experiment [16] was “inactive” each time. The Potency entry in experiment [19] is “inactive”. The result in experiment [2], in [5] and in experiment [9] was inactive. Besides, in experiment [10], the Potency was 13.4 µM (active).

As to `F[Si-2](F)(F)(F)(F)F`, the Potency result in experiment [1], in experiment [3], in experiment [4], in [6], in [7] and in experiment [8] was “inactive” in each case. For the same compound, the Potency result in experiment [10], in experiment [11], in [12], in experiment [13], in [14] and in experiment [15] was “inactive” throughout. Further, the Potency entry in experiment [16], in experiment [20] and in experiment [19] was “inactive” in each case. Moreover, the outcome in experiment [2], in experiment [5], in experiment [9] and in [17] was inactive.

Consider `CC(C)COC(=O)CC(C(=O)OCC(C)C)S(=O)(=O)O` (stereo not drawn), for which the Potency result in experiment [1], in experiment [3], in experiment [4], in [18], in experiment [7] and in [8] was “inactive” each time. The Potency entry in experiment [10], in [11], in experiment [12], in [13], in [14] and in experiment [15] was “inactive” throughout. Besides, the Potency result in [16], in [20] and in experiment [19] was “inactive” each time. The outcome in [2], in experiment [5] and in [9] was inactive.

Consider `C=CCOc1c(Br)cc(C(C)(C)c2cc(Br)c(OCC=C)c(Br)c2)cc1Br`, for which the Potency entry in [1], in experiment [3], in [4], in [6], in [7] and in [8] was “inactive” each time. Besides, the Potency entry in experiment [10], in experiment [11], in experiment [12], in experiment [13], in experiment [14] and in experiment [15] was “inactive” throughout. The Potency entry in experiment [16], in experiment [20] and in [19] was “inactive” in each case. For the same compound, the compound was classed as inactive in experiment [2], in experiment [5] and in experiment [9].

`O=C(COCCOCCOCC(=O)Nc1c(I)cc(I)c(C(=O)O)c1I)Nc1c(I)cc(I)c(C(=O)O)c1I`: the Potency entry in experiment [1], in [3], in experiment [4], in [6], in experiment [7] and in experiment [8] was “inactive” in each case. Moreover, the Potency entry in experiment [10], in experiment [11], in experiment [12], in experiment [13], in experiment [14] and in experiment [16] was “inactive” each time. For the same compound, the Potency entry in [20] and in experiment [19] was “inactive” each time. The compound was called inactive in experiment [2], in experiment [5], in experiment [9] and in experiment [17].

`CC(=O)/C=C/c1ccco1`: the Potency entry in [1], in experiment [3], in [4], in experiment [6], in experiment [7] and in experiment [8] was “inactive” in each case. Further, the Potency result in experiment [10], in experiment [11], in experiment [12], in experiment [13], in [14] and in [15] was “inactive” each time. The Potency result in experiment [16], in experiment [20] and in experiment [19] was “inactive” throughout. Besides, the compound was classed as inactive in experiment [2], in experiment [5] and in [9].

Regarding `CCC(C)N` (stereo not drawn), the Potency result in experiment [1], in experiment [3], in experiment [4], in experiment [6], in experiment [7] and in [8] was “inactive” in each case. Besides, the Potency result in [10], in [11], in [12], in [13], in experiment [14] and in experiment [16] was “inactive” in each case. The Potency entry in experiment [20] and in experiment [19] was “inactive” throughout. Besides, the call in experiment [2], in experiment [5] and in [9] was inactive.
